Data on 40 molecules can be found in PubChem BioAssay (NCI).

About 79,000 compounds went through this panel and 15% of them were active in at least one assay; those are over-represented in the sample as a whole. A number with no mark means an inactive call. Active and inactive are the calls of the source. Rule as the data show it: active = growth inhibition above about 70%; inactive = the rest.

The assay is described as follows: NCI Yeast Anticancer Drug Screen. Data for the rad50 strain (AID 155).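 Also: 0% = growth of vehicle-only cultures of the same strain.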 The note with it: S. cerevisiae rad50 strain growth inhibition; at 50.0 µM; stronger effect = higher value. As to the method: Growth inhibition of yeast strains with defined genetic alterations is measured as a screen for potential anti-cancer activity. Selected strains with alterations in DNA damage repair or cell cycle control were exposed to compounds and growth inhibition was measured relative to vehicle treated controls. The strain used in this assay is rad50
Take `NC(Cc1ccc(OC(c2ccccc2)c2ccccc2)cc1)C(=O)O` (stereo not given): the growth inhibition is 6.45%.

As to `O=C1CCCNC(=O)CCCN1`, the growth inhibition was 15%.

As for `C=C1C(=O)OC2CC(C)C3CC(O)OC(OCC)C3(C)CC12` (stereo not given), the growth inhibition is 24.1%.

In the case of `CN(C)CCCNC=O`, the growth inhibition is -30.2%.

In the case of `C/C(N=NC(=S)N1CCCC1)=C1\C=CC=CN1O`, the growth inhibition is 5.45%.

For the molecule `O=C1/C(=C/c2ccccc2)CN(C(=O)CCN2CCOCC2)C/C1=C\c1ccccc1`, the growth inhibition was 34.2%.

Consider `CCOC(=O)C(C(=O)OCC)C(=O)c1cc(OC)c(OC)c(OC)c1`, for which the growth inhibition was 4.55%.

Take `CC(=O)OC(C)C1CCCC1OC(C)=O` (stereo not given): the growth inhibition was -3.95%.

Take `COc1cccc(C2c3cc4c(cc3OC(N3CCCCC3)C2C)OCO4)c1O` (stereo not given): the growth inhibition is -22.5%.

Consider `COc1ccccc1C1OC2=C(Nc3ccc([N+](=O)[O-])cc3N2)C1=O` (stereo not given), for which the growth inhibition was 12.2%.

For `CC1CC[N-]C(N)N1.CC1CC[N-]C(N)N1.[Cl][Pd][Cl]` (stereo not given), the growth inhibition is -3.5%.

In the case of `Cc1nnc2sc(Cl)nn12`, the growth inhibition is 26.9%.

In the case of `COc1cc(C(C)Cl)ccc1OC(=O)c1ccccc1` (stereo not given), the growth inhibition is 10.8%.

As to `c1cnc(NC(Nc2cnccn2)C2CCCCC2)cn1`, the growth inhibition was -2.25%.

Consider `c1ccc(-c2nnc(-c3ccccc3)c3nonc23)cc1`, for which the growth inhibition is 0.55%.

As to `CCCc1[nH]nc(CCC(=O)N(Cc2ccccc2)Cc2ccccc2)c1CC`, the growth inhibition is -6.65%.

For `COC1OC(CO)C(O)C2OCCOCCOC3C(OC)OC(CO)C(O)C3OCCOCCOC12` (stereo not given), the growth inhibition is -2.65%.

As for `Brc1ccc2nc(-c3ccccc3)c3ccccc3c2c1`, the growth inhibition was -13.7%.

Consider `COS(=O)(=O)Cc1ccccc1`, for which the growth inhibition was -21.6%.

As for `Cc1cc(C)n(C2OC(CO)C(O)C(O)C2O)c(=S)c1C#N` (stereo not given), the growth inhibition was 21.1%.

For the molecule `Cc1ccc(S(=O)(=O)N2CC(CCl)N(S(=O)(=O)c3ccc(C)cc3)CC2CCl)cc1` (stereo not given), the growth inhibition was 28.5%.

`CCCCCCCCCCCCCCCCCCCC/C=C/C1CC(=O)OC1=O` (stereo not given): the growth inhibition was -4.8%.

In the case of `N#Cc1c(-c2ccccc2)c[nH]c1/N=C/N`, the growth inhibition is -17.6%.

For `CCCCCCC(=O)NC(O)C(Cl)(Cl)C(C)Cl` (stereo not given), the growth inhibition was 1.1%.

Consider `Oc1ccc2c(c1)CCC2`, for which the growth inhibition is 25%.

As for `CCCN(CCC)CCCCCCCCN`, the growth inhibition is 29.1%.

With `CCOC(=O)c1cn2ccccc2c1C(=O)OCC`, the growth inhibition was 3.5%.

Turning to `CCCCc1noc(N)c1SCC`, the growth inhibition is 5.45%.

Regarding `CC/C(CC(=O)CCC(=O)Nc1ccccc1[N+](=O)[O-])=N/NC(=O)C[n+]1ccccc1`, the growth inhibition was -1.8%.

Consider `Cn1c(NC(=O)C(=O)NC23CC4CC(CC(C4)C2)C3)nc2ccccc21`, for which the growth inhibition was -1.9%.

Turning to `CN(C)C(=O)c1ccccc1`, the growth inhibition is 29.6%.

Turning to `COC(=O)c1cc(Cl)ccc1NC(=O)C1CCCCC1`, the growth inhibition was 4.75%.

Take `CCC/C=N/NC(=O)c1ccc(OC)cc1`: the growth inhibition is -2.45%.

In the case of `CC(=O)Oc1cccc2c(/C=N/NC(N)=S)ncc(C)c12`, the growth inhibition was 87.6% (active).

Consider `COc1ccc(N=C(N)N2CCCc3ccccc32)cc1`, for which the growth inhibition was -5.25%.

Consider `Cn1c(=O)ccc2c(=O)c3c(ccc4ccccc43)oc21`, for which the growth inhibition was -10.1%.

Take `O=c1[nH]cnc2c(COCCO)c[nH]c12`: the growth inhibition was -18.6%.

Regarding `CCOC1(c2ccccc2)c2ccccc2Sc2ccccc21`, the growth inhibition is -12.5%.

Regarding `COc1ccc(C(=O)c2ccccc2)c(OC(=O)Nc2ccc(Cl)cc2)c1`, the growth inhibition is 14.8%.

Regarding `O=C1CCC2c3ccccc3NCN12` (stereo not given), the growth inhibition was 7.05%.
